# Measured values reported in PubChem BioAssay.
# The source made the active and inactive calls. How the calls were made is not given here.
# Target: Pantothenate synthetase (Mycobacterium tuberculosis (strain ATCC 25618 / H37Rv)) (UniProt P9WIL5)
# Assay: Coupled enzyme confirmation of inhibitors against recombinant Mtb PanC (AID 375);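 further: 0% = full reaction with vehicle and 100% = no enzyme background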
# Conditions: coupled enzyme assay; at 10 µM, active compounds read high
# Chain of Pantothenate synthetase (Mycobacterium tuberculosis (strain ATCC 25618 / H37Rv)) (P9WIL5 whole entry, looked up): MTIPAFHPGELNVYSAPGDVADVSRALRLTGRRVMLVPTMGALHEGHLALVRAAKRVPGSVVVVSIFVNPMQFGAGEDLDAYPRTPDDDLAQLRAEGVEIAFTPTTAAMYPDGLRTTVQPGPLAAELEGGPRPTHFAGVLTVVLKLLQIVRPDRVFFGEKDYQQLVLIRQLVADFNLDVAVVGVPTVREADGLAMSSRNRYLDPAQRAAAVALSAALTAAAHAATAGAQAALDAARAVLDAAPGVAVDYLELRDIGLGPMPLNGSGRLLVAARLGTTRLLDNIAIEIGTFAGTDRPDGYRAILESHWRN
row,SMILES,inhibition
1,COc1cc(-c2noc(-c3ccccc3C(=O)NCc3ccco3)n2)cc(OC)c1OC,9% (inactive)
2,CC(=O)OC1c2ccccc2C(=O)N1c1ccccc1C (stereo not given),1% (inactive)
3,Cc1cc(C)n2nc(SCc3nc4ccccc4[nH]3)nc2n1,6% (inactive)
4,CCCCC(=O)O[C@]1(C(=O)CO)CC[C@H]2[C@@H]3CCC4=CC(=O)CC[C@]4(C)[C@H]3[C@@H](O)C[C@@]21C,10% (inactive)
5,CCOC(=O)c1cc2c(=O)n3ccccc3nc2n(CCCOC)c1=NC(=O)C(C)(C)C,4% (inactive)
6,CC(C)[C@H](NC(=O)OC(C)(C)C)c1nnc(S(=O)(=O)Cc2c(F)cccc2Cl)o1,0% (inactive)
7,COc1ccc(N2CCN(Cc3nc4ccccc4c(=O)[nH]3)CC2)cc1,0% (inactive)
8,CCOC(=O)c1ccc(N2Cc3cc(C)c(C)cc3C2)cc1O,2% (inactive)
9,Cc1nn(-c2ccccc2)c2c1C(c1c(C)[nH]c(C#N)c1C)C(C#N)=C(N)O2 (stereo not given),1% (inactive)
10,O=C(COC(=O)c1cnccn1)Nc1ccc2c(c1)OCO2,7% (inactive)
11,CCOc1ccc(N2C(N)=NC(N)=NC2(C)C)cc1,0% (inactive)
12,COc1ccc(-c2nnn(CCc3nn[nH]n3)n2)cc1OC,0% (inactive)
13,COc1cccc(-c2nnc(NC(=O)Cc3cccs3)s2)c1,0% (inactive)
14,COc1cc2nc(SCC(=O)NC3CC3)n(CCC3=CCCCC3)c(=O)c2cc1OC,1% (inactive)
15,CCOC(=O)c1c(NC(=O)OC)sc2c1CCC2,0% (inactive)
16,CCCCOc1ccc(CSc2n[nH]c(C)n2)cc1,0% (inactive)
17,COc1ccc(CCNc2oc(COc3ccccc3Cl)nc2C#N)cc1OC,3% (inactive)
18,CC1CCN(C(=O)Cn2c(=O)oc3ccccc32)CC1,0% (inactive)
19,C=C(C)COc1ccc(-c2nc(N)ncc2Oc2ccccc2OCC)c(O)c1,1% (inactive)
20,CC1Cc2nc(SCC(=O)Nc3nccs3)n(C)c(=O)c2S1 (stereo not given),0% (inactive)

row,SMILES,inhibition
1,COC(=O)C1=CN(C(C)C)C=C(C(=O)OC)C1c1cc2c(cc1Br)OCO2,0% (inactive)
2,CC1=C(C(=O)OC2CCCCCC2)C(c2ccc(C)o2)C2=C(CCCC2=O)N1 (stereo not given),0% (inactive)
3,COc1ccc(NC(=O)CSc2nnc(-c3ccccc3)n2N)cc1,0% (inactive)
4,O=C(CCn1c(=S)[nH]c2cc3c(cc2c1=O)OCO3)N1CCN(C2CCCCC2)CC1,0% (inactive)
5,O=c1[nH]c(NCc2ccccc2)nc2c1CCCC2,0% (inactive)
6,Cc1ccc(S(=O)(=O)N2CCOCC2)cc1C(=O)Nc1nc(-c2cccnc2)cs1,0% (inactive)
7,CCOC(=O)CSc1nnc(-c2ccccc2OC)o1,0% (inactive)
8,Cc1cccc2sc(NC(=O)Cn3cccc3)nc12,0% (inactive)
9,O=C(Nc1ccon1)c1csc2c1CCCC2,6% (inactive)
10,CC(=O)Nc1nc2c(c3c1c(=O)oc1ccccc13)CC(C)CC2 (stereo not given),0% (inactive)
11,COc1ccc(N2C(=O)C(Cl)=C(N3CCCC3)C2=O)cc1,0% (inactive)
12,O=C(CSc1ncnc2c1oc1ccccc12)NCc1ccco1,6% (inactive)
13,COc1ccc(OC)c(-c2nc3c(C)n[nH]c(=O)c3[nH]2)c1,0% (inactive)
14,Cc1cc(NC(=O)c2cccc(S(=O)(=O)N3CC(c4ccccc4)CC3=O)c2)no1 (stereo not given),2% (inactive)
15,Cc1ccc(NC(=O)Nc2ccc3c(c2)N(C)C(=O)CS3)nc1,5% (inactive)
16,CCOc1ccc(N2CC(C(=O)NCCc3ccc(OC)c(OC)c3)CC2=O)cc1 (stereo not given),0% (inactive)
17,CNC(=O)CSc1nnc(-c2ccc(S(=O)(=O)N3CCCC3)cc2)n1-c1cccc(C)c1C,0% (inactive)
18,CCCn1c(C)cc(C(=O)COc2ncnc3sccc23)c1C,4% (inactive)
19,N=c1c(C(=O)NCc2ccc(F)cc2)cc2c(=O)n3ccccc3nc2n1CCCN1CCOCC1,0% (inactive)
20,Cc1ccc(C2N(c3ccc(Cl)c(Cl)c3)C(=O)C3CCCN32)o1 (stereo not given),6% (inactive)
